# According to PubChem BioAssay AID1159580 (chemical genetic matrix, 2015):
# “And” between values parts separate entries of the source, which are not always exact repeats. Equal entries are not always repeated. The campaign covered roughly 5,500 compounds. About 2,000 (36%) were called active. Inconclusive results (about 18%) are left out. Cut-off read from the data, not from the text of the source: active = normalized growth mostly below about 0.91 (no sharp cut-off); inconclusive = no clear call, values can overlap the other calls; inactive = mostly above about 0.92. The list shows a part of the results. More than one record can exist for a structure, and the calls need not agree.
# Assay: chemical genetic growth profiling, strain panel (AID 1159580);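 note: tested at 20 µM; growth read once vehicle control cultures reached saturation at 30 °C; 1 = growth at the plate median or of vehicle wells; lower values mean less growth of the strain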
# Details: growth OD
structure (smiles),measurement,setting,value
Fc1ccc(C(c2ccc(F)cc2)N2CCN(C/C=C/c3ccccc3)CC2)cc1,normalized growth,"S. cerevisiae deletion strains, locus YNL128W, strain TEP1, stronger effect = lower value",0.969 (inactive)
same,normalized growth,"S. cerevisiae deletion strains, locus YNL153C, strain GIM3, stronger effect = lower value",0.959 (inactive) and 0.788 (active)
same,normalized growth,"S. cerevisiae deletion strains, locus YNL183C, strain NPR1, stronger effect = lower value",0.927 (inactive)
same,normalized growth,"S. cerevisiae deletion strains, locus YNL197C, strain WHI3, stronger effect = lower value",1.08 (inactive)
same,normalized growth,"S. cerevisiae deletion strains, locus YNL209W, strain ssb2, stronger effect = lower value",0.573 (active)
same,normalized growth,"S. cerevisiae deletion strains, locus YNL233W, strain BNI4, stronger effect = lower value",0.981 (inactive)
same,normalized growth,"S. cerevisiae deletion strains, locus YNL248C, strain rpa49, stronger effect = lower value",0.227 (active)
same,normalized growth,"S. cerevisiae deletion strains, locus YNL250W, strain rad50, stronger effect = lower value",0.992 (inactive)
same,normalized growth,"S. cerevisiae deletion strains, locus YNL271C, strain bni1, stronger effect = lower value",0.984 (inactive)
same,normalized growth,"S. cerevisiae deletion strains, locus YNL298W, strain CLA4, stronger effect = lower value",0.99 (inactive)
same,normalized growth,"S. cerevisiae deletion strains, locus YNL307C, strain MCK1, stronger effect = lower value",0.992 (inactive)
same,normalized growth,"S. cerevisiae deletion strains, locus YNL322C, strain KRE1 (second series), stronger effect = lower value",0.244 (active)
same,normalized growth,"S. cerevisiae deletion strains, locus YNL322C, strain KRE1, stronger effect = lower value",0.989 (inactive) and 0.962 (inactive)
same,normalized growth,"S. cerevisiae deletion strains, locus YNR049C, strain mso1, stronger effect = lower value",0.334 (active)
same,normalized growth,"S. cerevisiae deletion strains, locus YNR052C, strain pop2, stronger effect = lower value",0.933 (inactive)
same,normalized growth,"S. cerevisiae deletion strains, locus YOL006C, strain TOP1, stronger effect = lower value",0.81 (inactive)
same,normalized growth,"S. cerevisiae deletion strains, locus YOL012C, strain htz1",1.09 (inactive)
same,normalized growth,"S. cerevisiae deletion strains, locus YOL147C, strain pex11, stronger effect = lower value",0.984 (inactive)
same,normalized growth,"S. cerevisiae deletion strains, locus YOR001W, strain rrp6, stronger effect = lower value",0.314 (active)
same,normalized growth,"S. cerevisiae deletion strains, locus YOR061W, strain CKA2, stronger effect = lower value",0.982 (inactive)
same,normalized growth,"S. cerevisiae deletion strains, locus YOR069W, strain VPS5, stronger effect = lower value",0.995 (inactive)
same,normalized growth,"S. cerevisiae deletion strains, locus YOR070C, strain gyp1, stronger effect = lower value",0.126 (active)
same,normalized growth,"S. cerevisiae deletion strains, locus YOR080W, strain dia2, stronger effect = lower value",0.423 (active)
same,normalized growth,"S. cerevisiae deletion strains, locus YOR083W, strain WHI5 (second series), stronger effect = lower value",1.05 (inactive)
same,normalized growth,"S. cerevisiae deletion strains, locus YOR083W, strain WHI5, stronger effect = lower value",0.36 (active)
same,normalized growth,"S. cerevisiae deletion strains, locus YOR106W, strain vam3, stronger effect = lower value",0.33 (active)
same,normalized growth,"S. cerevisiae deletion strains, locus YOR136W, strain idh2, stronger effect = lower value",0.989 (inactive)
same,normalized growth,"S. cerevisiae deletion strains, locus YOR144C, strain elg1, stronger effect = lower value",0.982 (inactive)
same,normalized growth,"S. cerevisiae deletion strains, locus YOR184W, strain ser1, stronger effect = lower value",1.03 (inactive)
same,normalized growth,"S. cerevisiae deletion strains, locus YOR231W, strain MKK1, stronger effect = lower value",1 (inactive)
same,normalized growth,"S. cerevisiae deletion strains, locus YOR265W, strain rbl2, stronger effect = lower value",0.251 (active)
same,normalized growth,"S. cerevisiae deletion strains, locus YOR270C, strain vph1, stronger effect = lower value",0.156 (active)
same,normalized growth,"S. cerevisiae deletion strains, locus YOR290C, strain snf2, stronger effect = lower value",0.245 (active)
same,normalized growth,"S. cerevisiae deletion strains, locus YOR316C, strain cot1, stronger effect = lower value",0.967 (inactive)
same,normalized growth,"S. cerevisiae deletion strains, locus YPL051W, strain arl3, stronger effect = lower value",0.474 (active)
same,normalized growth,"S. cerevisiae deletion strains, locus YPL055C, strain LGE1, stronger effect = lower value",0.96 (inactive)
same,normalized growth,"S. cerevisiae deletion strains, locus YPL078C, strain atp4, stronger effect = lower value",0.316 (active)
same,normalized growth,"S. cerevisiae deletion strains, locus YPL106C, strain sse1, stronger effect = lower value",0.223 (active)
same,normalized growth,"S. cerevisiae deletion strains, locus YPL240C, strain hsp82, stronger effect = lower value",0.338 (active)
same,normalized growth,"S. cerevisiae deletion strains, locus YPL241C, strain CIN2, stronger effect = lower value",0.981 (inactive)
same,normalized growth,"S. cerevisiae deletion strains, locus YPL256C, strain CLN2, stronger effect = lower value",0.97 (inactive)
same,normalized growth,"S. cerevisiae deletion strains, locus YPR119W, strain clb2, stronger effect = lower value",0.979 (inactive)
same,normalized growth,"S. cerevisiae deletion strains, locus YPR141C, strain kar3, stronger effect = lower value",0.999 (inactive)
same,normalized growth,"S. cerevisiae deletion strains, locus YPR163C, strain tif3, stronger effect = lower value",0.959 (inactive)
same,normalized growth,"S. cerevisiae deletion strains, locus YPR167C, strain met16, stronger effect = lower value",0.964 (inactive)
same,normalized growth,"S. cerevisiae deletion strains, strain wtn01, stronger effect = lower value",0.957 (inactive)
same,normalized growth,"S. cerevisiae strains, strain wild type, stronger effect = lower value",0.984 (inactive)
